From the antibiotic and cytotoxicity screens of Wong et al. (2023)
The whole screen tested about 39,000 compounds, of which about 3,300 (8.5%) were called active. The list comes from a sample in which actives are over-represented; it also holds similar structures and randomly drawn compounds.

The compounds below were run on HepG2 (assay: cytotoxicity call (relative viability < 0.9)). Conditions: 10 µM.

Question: With `C[C@H](CO)N1C[C@H](C)[C@@H](CN(C)Cc2ccc(-c3ccccc3)cc2)Oc2c(NC(=O)Nc3ccc(F)cc3)cccc2C1=O` as the compound, how does the cytotoxicity call read?
Answer: Its cytotoxicity call is “inactive”.

Question: With `Nc1nc2nc[nH]c2c(=S)[nH]1` [listing 1 of 2 here] as the compound, how does the cytotoxicity call read?
Answer: Its cytotoxicity call is “inactive”.

Question: How did the cytotoxicity call turn out when `C[C@@H]1CCCCO[C@@H](CN(C)Cc2ccc(C(F)(F)F)cc2)[C@H](C)CN([C@H](C)CO)C(=O)c2cc(NS(=O)(=O)c3ccc(Cl)cc3)ccc2O1` was run?
Answer: Its cytotoxicity call is “active”.

Question: Which cytotoxicity call does the source give for `Nc1nc2nc[nH]c2c(=S)[nH]1` [listing 2 of 2 here] here?
Answer: Its cytotoxicity call is “active”.

Question: `Cc1ccc(S(=O)(=O)Nc2ccc3c(c2)C(=O)N([C@H](C)CO)C[C@@H](C)[C@H](CN(C)C(=O)Nc2ccc(C(F)(F)F)cc2)OCCCC[C@H](C)O3)cc1` was tested. Which cytotoxicity call did it give?
Answer: The cytotoxicity call was “inactive”.

Question: For `C[C@@H]1CN([C@H](C)CO)C(=O)Cc2cc(NC(=O)Nc3ccc(F)cc3)ccc2O[C@H]1CN(C)Cc1ccc(C(F)(F)F)cc1`, which cytotoxicity call is on record?
Answer: Its cytotoxicity call is “active”.

Question: Which cytotoxicity call does the source give for `C[C@H]1CCCCO[C@H](CN(C)C(=O)NC2CCCCC2)[C@@H](C)CN([C@@H](C)CO)C(=O)c2cc(NC(=O)Nc3ccc(C(F)(F)F)cc3)ccc2O1` here?
Answer: The cytotoxicity call was “active”.

Question: `C[C@H](CO)N1C[C@H](C)[C@H](CN(C)Cc2ccc(Cl)c(Cl)c2)Oc2ccc(NS(=O)(=O)c3ccc(F)cc3)cc2CC1=O` was tested. Which cytotoxicity call did it give?
Answer: Its cytotoxicity call is “inactive”.

Question: For `C[C@H]1CCCCO[C@H](CN(C)C(=O)Nc2ccc(C(F)(F)F)cc2)[C@@H](C)CN([C@@H](C)CO)C(=O)c2cc(NC(=O)Nc3ccccc3)ccc2O1`, which cytotoxicity call is on record?
Answer: Its cytotoxicity call is “inactive”.

Question: `Cc1ccc(S(=O)(=O)N(C)C[C@H]2Oc3ccc(NC(=O)c4ccncc4)cc3C(=O)N([C@H](C)CO)C[C@@H]2C)cc1` was tested. Which cytotoxicity call did it give?
Answer: The cytotoxicity call was “inactive”.

Question: For `C[C@H]1CN([C@@H](C)CO)C(=O)Cc2cc(NS(=O)(=O)c3cn(C)cn3)ccc2O[C@H]1CN(C)C`, which cytotoxicity call is on record?
Answer: The cytotoxicity call was “inactive”.

Question: How did the cytotoxicity call turn out when `C[C@H]1CN([C@@H](C)CO)C(=O)c2cc(NC(=O)Nc3ccc(C(F)(F)F)cc3)ccc2O[C@@H]1CN(C)Cc1ccc(Cl)c(Cl)c1` was run?
Answer: The cytotoxicity call was “inactive”.

Question: How did the cytotoxicity call turn out when `CC(C)(O)CC(=O)NCCn1ccc2ncnc(Nc3ccc(Oc4cccc(C(F)(F)F)c4)c(Cl)c3)c21` was run?
Answer: The cytotoxicity call was “inactive”.

Question: How did the cytotoxicity call turn out when `Cc1cccc(CN2CCN(C(c3ccccc3)c3ccc(Cl)cc3)CC2)c1.Cl.Cl` (centres undefined) was run?
Answer: Its cytotoxicity call is “inactive”.

Question: How did the cytotoxicity call turn out when `O=C(C[C@@H]1C[C@H]2c3cc(NC(=O)NC4CCCC4)ccc3O[C@H]2[C@H](CO)O1)NCc1ccc(-c2ccccc2)cc1` was run?
Answer: Its cytotoxicity call is “active”.

Question: `C[C@@H]1CCCCO[C@@H](CN(C)S(=O)(=O)c2cccs2)[C@H](C)CN([C@@H](C)CO)C(=O)c2cc(NC(=O)NC3CCCCC3)ccc2O1` was tested. Which cytotoxicity call did it give?
Answer: Its cytotoxicity call is “inactive”.

Question: Which cytotoxicity call does the source give for `C[C@@H]1CCCCO[C@@H](CN(C)Cc2ccccc2)[C@H](C)CN([C@H](C)CO)C(=O)c2cc(NC(=O)NC3CCCCC3)ccc2O1` here?
Answer: The cytotoxicity call was “inactive”.

Question: For `NCc1cn(-c2ccccc2)nc1C12CC3CC(CC(C3)C1)C2`, which cytotoxicity call is on record?
Answer: Its cytotoxicity call is “active”.

Question: With `C[C@H]1CCCCO[C@H](CN(C)C(=O)Cc2ccccc2)[C@@H](C)CN([C@@H](C)CO)C(=O)c2cc(NC(=O)C3CCCCC3)ccc2O1` as the compound, how does the cytotoxicity call read?
Answer: Its cytotoxicity call is “inactive”.

Question: `COc1ccc(S(=O)(=O)N(C)C[C@@H]2OCCCC[C@H](C)Oc3ccc(NC(=O)Nc4ccccc4)cc3C(=O)N([C@H](C)CO)C[C@@H]2C)cc1` was tested. Which cytotoxicity call did it give?
Answer: The cytotoxicity call was “inactive”.

Question: For `C[C@H](CO)N1C[C@H](C)[C@@H](CN(C)Cc2ccc(C(F)(F)F)cc2)Oc2ccc(NC(=O)Nc3cccc4ccccc34)cc2C1=O`, which cytotoxicity call is on record?
Answer: Its cytotoxicity call is “inactive”.

Question: With `C[C@@H]1CN([C@H](C)CO)S(=O)(=O)c2ccc(C#C[C@@H](C)O)cc2O[C@H]1CN(C)C(=O)c1ccncc1` as the compound, how does the cytotoxicity call read?
Answer: The cytotoxicity call was “inactive”.

Question: With `Cc1ccc(S(=O)(=O)N(C)C[C@@H]2Oc3ccc(NC(=O)Nc4ccc(C(F)(F)F)cc4)cc3C(=O)N([C@H](C)CO)C[C@@H]2C)cc1` as the compound, how does the cytotoxicity call read?
Answer: The cytotoxicity call was “active”.

Question: For `COc1ccc(S(=O)(=O)N(C)C[C@@H]2Oc3ccc(NS(=O)(=O)c4c(C)noc4C)cc3C(=O)N([C@@H](C)CO)C[C@H]2C)cc1`, which cytotoxicity call is on record?
Answer: The cytotoxicity call was “inactive”.

Question: With `C[C@@H]1CCCCO[C@@H](CN(C)Cc2ccc3c(c2)OCO3)[C@H](C)CN([C@H](C)CO)C(=O)c2cc(NC(=O)c3ccccc3)ccc2O1` as the compound, how does the cytotoxicity call read?
Answer: The cytotoxicity call was “inactive”.

Question: Which cytotoxicity call does the source give for `Cc1ccc(S(=O)(=O)Nc2ccc3c(c2)C(=O)N([C@@H](C)CO)C[C@@H](C)[C@@H](CN(C)C(=O)Nc2cccc4ccccc24)OCCCC[C@H](C)O3)cc1` here?
Answer: Its cytotoxicity call is “inactive”.

Question: With `CC(C)NC(=O)N(C)C[C@H]1OCCCC[C@H](C)Oc2ccc(NC(=O)Nc3ccc(C(F)(F)F)cc3)cc2C(=O)N([C@@H](C)CO)C[C@H]1C` as the compound, how does the cytotoxicity call read?
Answer: Its cytotoxicity call is “inactive”.

Question: For `C[C@H](CO)N1C[C@H](C)[C@H](CN(C)C(=O)Nc2ccc(N3CCCCC3)cc2)OCc2cnnn2CCCC1=O`, which cytotoxicity call is on record?
Answer: The cytotoxicity call was “inactive”.

Question: For `C[C@@H]1CN([C@@H](C)CO)C(=O)Cc2cc(NC(=O)CCCCCC(=O)Nc3ccccc3N)ccc2O[C@@H]1CN(C)C(=O)Nc1ccc(F)cc1`, which cytotoxicity call is on record?
Answer: Its cytotoxicity call is “inactive”.

Question: For `CC[C@H]1Sc2ccccc2NC1=O`, which cytotoxicity call is on record?
Answer: Its cytotoxicity call is “inactive”.

Question: How did the cytotoxicity call turn out when `C[C@@H]1CCCCO[C@@H](CN(C)CC2CCCCC2)[C@@H](C)CN([C@@H](C)CO)C(=O)c2cc(NS(=O)(=O)c3ccccc3)ccc2O1` was run?
Answer: The cytotoxicity call was “inactive”.

Question: Which cytotoxicity call does the source give for `C[C@@H]1CN([C@H](C)CO)S(=O)(=O)c2ccc(C#Cc3ccc(F)cc3)cc2O[C@@H]1CN(C)S(=O)(=O)c1ccc(F)cc1` here?
Answer: Its cytotoxicity call is “inactive”.

Question: `C[C@@H]1CN([C@H](C)CO)C(=O)c2cccc(NC(=O)CCCCCC(=O)Nc3ccccc3N)c2O[C@H]1CN(C)Cc1ccc(-c2ccccc2)cc1` was tested. Which cytotoxicity call did it give?
Answer: The cytotoxicity call was “inactive”.

Question: Which cytotoxicity call does the source give for `O=C(C[C@H]1C=C[C@H](NC(=O)CN2CCOCC2)[C@@H](CO)O1)NCCc1ccccc1` here?
Answer: The cytotoxicity call was “inactive”.

Question: With `Cc1ccc(S(=O)(=O)N[C@H](C(=O)NCCn2cc(CCC(=O)NO)nn2)C(C)C)cc1` as the compound, how does the cytotoxicity call read?
Answer: The cytotoxicity call was “inactive”.

Question: `C[C@@H]1CN([C@@H](C)CO)C(=O)c2cc(NS(C)(=O)=O)ccc2O[C@@H]1CN(C)Cc1ccc(C(=O)O)cc1` was tested. Which cytotoxicity call did it give?
Answer: The cytotoxicity call was “inactive”.

Question: For `COc1ccc2c3c(n(c2c1)C)[C@H](CO)N(C[C@]13CN(CC2CCOCC2)C1)C(=O)Cc1ccccn1`, which cytotoxicity call is on record?
Answer: Its cytotoxicity call is “inactive”.

Question: For `C[C@H](CO)N1C[C@H](C)[C@@H](CN(C)C(=O)Nc2ccc(C(F)(F)F)cc2)OCCCC[C@H](C)Oc2ccc(NS(=O)(=O)c3cccs3)cc2C1=O`, which cytotoxicity call is on record?
Answer: The cytotoxicity call was “active”.

Question: `CN(C)CCCCNC(=O)[C@@H]1C[C@@H]2C(=O)N[C@@H](CCCCN)C(=O)N2[C@@H]1c1ccc(O)cc1` was tested. Which cytotoxicity call did it give?
Answer: The cytotoxicity call was “inactive”.

Question: With `CCS(=O)(=O)Nc1ccc2c(c1)CC(=O)N2` as the compound, how does the cytotoxicity call read?
Answer: Its cytotoxicity call is “inactive”.

Question: For `C[C@@H]1CN([C@@H](C)CO)C(=O)c2cccc(NC(=O)Nc3ccc4c(c3)OCO4)c2O[C@@H]1CN(C)Cc1ccc(Cl)c(Cl)c1`, which cytotoxicity call is on record?
Answer: The cytotoxicity call was “inactive”.

Question: Which cytotoxicity call does the source give for `CC(C)NC(=O)Nc1ccc2c(c1)CC(=O)N([C@H](C)CO)C[C@H](C)[C@@H](CN(C)Cc1ccc(Oc3ccccc3)cc1)O2` here?
Answer: The cytotoxicity call was “inactive”.

Question: `COc1ccc(CNC(=O)C[C@H]2CC[C@@H]3[C@H](COc4ccc(NC(=O)C(C)C)cc4C(=O)N3C)O2)cc1` was tested. Which cytotoxicity call did it give?
Answer: Its cytotoxicity call is “inactive”.

Question: Which cytotoxicity call does the source give for `C[C@H](CO)N1C[C@H](C)[C@H](CN(C)S(=O)(=O)c2cccs2)Oc2ccc(NS(=O)(=O)c3ccc(F)cc3)cc2CC1=O` here?
Answer: Its cytotoxicity call is “inactive”.

Question: With `C[C@H](CO)N1C[C@H](C)[C@@H](CN(C)Cc2ccc(Cl)c(Cl)c2)Oc2ccc(NC(=O)Nc3ccccc3)cc2C1=O` as the compound, how does the cytotoxicity call read?
Answer: The cytotoxicity call was “inactive”.

Question: `CCCc1nc(C)c2c(=O)[nH]c(-c3cc(S(=O)(=O)N4CCN(CC)CC4)ccc3OCC)nn12.Cl` was tested. Which cytotoxicity call did it give?
Answer: The cytotoxicity call was “inactive”.
